The entries come from a sample that favours hits as a whole.
NOMO-1 viab: STK33 inhibitor candidate reducing NOMO-1 cell viability; inhibition, % (no concentration beside the values); AID 2330; 37,000 compounds, 7.5% hits; NOMO-1 AML viability, CellTiter-Glo luminescence, 72 h; in the data active = inhibition above about 80%; inconclusive = no clear call, values can overlap the other calls
ROS inducer: inducers of reactive oxygen species in cancer cells; 46,000 compounds, 2% hits; U2OS ROS induction, H2DCF-DA fluorescence; ROS induction (% of piperlongumine), % at 10 µM; AID 624156; in the data active = ROS induction above about 79%, passing the limit was not always enough; inconclusive = no clear call, values can overlap the other calls;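 also: 0% = DMSO vehicle median and 100% = reference compound median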
* hit, by the source's call; ? = inconclusive; . = no result shown.

SMILES	NOMO-1 viab	ROS inducer
C[C@H]1CN([C@@H](C)CO)C(=O)Cc2cc(NS(=O)(=O)c3cccs3)ccc2O[C@H]1CN(C)Cc1ccc(C(=O)Nc2ccccc2N)cc1	141*	40
COc1ccc(/C=N/C2=NNC(=O)C(CC(=O)O)S2)cc1 (stereo not drawn)	8	5
COc1c(Cc2ccccc2O)c(O)c(Cc2ccccc2O)c(O)c1C(=O)CCc1ccccc1	106*	16
CC(CNc1ccccc1)C(=Nc1ccccc1)Nc1ccccc1 (stereo not drawn)	119*	0
CCN(CC(=O)Nc1cccc([N+](=O)[O-])c1C)S(=O)(=O)c1ccc(Br)cc1	-20	1
Cc1noc(C)c1NC(=O)N(C)C[C@@H]1Oc2ccc(NC(=O)c3ccncc3)cc2CC(=O)N([C@H](C)CO)C[C@@H]1C	-2	-2
CC1CCC2(C(=O)O)CCC3(C)C(=CCC4C5(C)C[C@@H](O)[C@@H](O)C(C)(CO)C5CCC43C)C2C1(C)O (stereo partly drawn)	16	-4
CCc1ccc(NC(=O)CSc2nnc(-c3ccc(Br)cc3)n2C)cc1	-12	-5
C[C@@H]1CN([C@@H](C)CO)C(=O)Cc2cc(NC(=O)Nc3ccc(F)cc3)ccc2O[C@@H]1CN(C)Cc1ccc(C(F)(F)F)cc1	113*	26
C[C@@H]1CN([C@H](C)CO)C(=O)c2cccc(NC(=O)C3CCCCC3)c2O[C@@H]1CN(C)Cc1ccc(C(=O)O)cc1	-21	-12
COC(=O)c1cccc(COC(=O)c2ccc(NC(=O)c3ccccc3)cc2)c1	30	8
COc1ccc(S(=O)(=O)Nc2ccc3c(c2)CC(=O)N([C@@H](C)CO)C[C@@H](C)[C@@H](CN(C)Cc2ccc(C(F)(F)F)cc2)O3)cc1	95*	16
COc1ccc(NC(=O)N(C)C[C@H]2Oc3c(NC(=O)C4CC4)cccc3C(=O)N([C@@H](C)CO)C[C@H]2C)cc1	3	-12
Cc1ccc(S(=O)(=O)Nc2cccc3cccnc23)c([N+](=O)[O-])c1	121*	-8
CC(C)CC(NS(=O)(=O)c1cccc2nsnc12)C(=O)O (stereo not drawn)	5	.
COCCOC(=O)N1C(=O)[C@@]2(c3cc(C#CC4=CCCCC4)ccc31)[C@H](c1ccccc1OCCO)N1[C@H](c3ccccc3)[C@H](c3ccccc3)OC(=O)[C@H]1[C@@H]2C(=O)NC[C@H](O)c1ccccc1	.	144*
N=C1S/C(=C/c2ccccc2)C(=O)N1c1nonc1N	28	46
COc1ccc(CN(C)C[C@@H]2Oc3ccc(NC(=O)C4CC4)cc3C(=O)N([C@@H](C)CO)C[C@H]2C)cc1	10	-1
Cc1ccc(S(=O)(=O)N(C)C[C@H]2Oc3ccc(NC(=O)C4CCCCC4)cc3C(=O)N([C@@H](C)CO)C[C@H]2C)cc1	12	-1
Cc1ccc(S(=O)(=O)Nc2ccc3c(c2)CC(=O)N([C@H](C)CO)C[C@H](C)[C@H](CN(C)Cc2ccccc2)O3)cc1	98*	-1
CC(C)(C)c1cc(-c2cccs2)c(C#N)c(SCC(=O)Oc2ccccc2)n1	18	16
C[C@H](CO)N1C[C@H](C)[C@H](CN(C)CC2CC2)Oc2ccc(NC(=O)C3CCCCC3)cc2CC1=O	-10	7
CCOC(=O)c1ccc(NC(=O)Cn2c(=O)oc3ccccc32)cc1	-5	-21
O=C(Nc1ccc(Cl)cc1)N1N=C2c3ccccc3CCC2C1c1cccs1 (stereo not drawn)	31	66
COC(=O)C[C@H]1C(C)(C)C2(Cl)O[C@@]34CC2C(=O)[C@]1(C)C3CC[C@]1(C)C4=CC(=O)O[C@H]1c1ccoc1 (stereo partly drawn)	101*	-2
SMILES	NOMO-1 viab	ROS inducer
COc1ccc(CN(C)C[C@H]2Oc3ccc(NC(=O)Nc4cccc5ccccc45)cc3C(=O)N([C@@H](C)CO)C[C@@H]2C)cc1	20	56
COC(=O)c1c(NC(=O)CN2C(=O)c3ccccc3C2=O)sc2c1CCC(C(C)(C)C)C2 (stereo not drawn)	-23	.
Cc1ccc(CNC(=O)c2cccnc2Sc2cccc(C(F)(F)F)c2)cc1	.	-10
COc1ccc([N+](=O)[O-])cc1NC(=O)C(C)N(c1ccc(C)cc1)S(C)(=O)=O (stereo not drawn)	112*	-4
CS(=O)(=O)N(CC(=O)Nc1cccc(C(F)(F)F)c1)c1cc(Cl)c(Cl)cc1Cl	140*	-5
COc1ccc(C(=O)c2ccccc2)c(Oc2nc([N+](=O)[O-])nn2C)c1	22	9
CCC(C)OC(=O)COc1ccc2c(=O)c(Oc3ccccc3Cl)coc2c1 (stereo not drawn)	.	6
CCOC(=O)c1cc(C)nc(Sc2ccccc2NC(=O)c2cccc(C(F)(F)F)c2)c1C#N	114*	45
Cc1cccc2c1-c1sc(C(=O)Nc3ccc(S(N)(=O)=O)cc3)cc1CO2	.	-2
COc1ccc2c(=O)c(-c3ccccc3C)c(C(F)(F)F)oc2c1	.	9
C[C@@H]1CN([C@@H](C)CO)C(=O)c2cc(NC(=O)NC3CCCCC3)ccc2O[C@@H]1CN(C)Cc1ccc(Oc2ccccc2)cc1	120*	9
C[C@@H]1CN([C@H](C)CO)C(=O)c2cc(NS(=O)(=O)c3ccccc3)ccc2O[C@@H]1CN(C)Cc1ccc(Oc2ccccc2)cc1	71	11
C[C@@H]1CN([C@@H](C)CO)C(=O)c2cccc(NC(=O)Nc3ccc(C(F)(F)F)cc3)c2O[C@H]1CN(C)C(=O)Nc1ccc(C(F)(F)F)cc1	105*	14
C[C@@H]1CN([C@@H](C)CO)C(=O)c2cccc(NC(=O)C3CC3)c2O[C@@H]1CN(C)Cc1ccc(C(=O)Nc2ccccc2N)cc1	128*	9
C[C@@H]1CN([C@@H](C)CO)C(=O)c2cc(NC(=O)Nc3ccccc3)ccc2O[C@@H]1CN(C)Cc1ccc(Oc2ccccc2)cc1	117*	9
O=C(NC1CCS(=O)(=O)C1)/C(=C/c1ccccc1)NC(=O)c1ccccc1 (stereo not drawn)	.	-25
COc1ccc(NC(=O)CSc2nc(C)cc(C)n2)cc1	-9	-6
O=C1C2Sc3[nH]c(=O)sc3C(/C=C/c3ccccc3)C2C(=O)N1c1ccc(Br)cc1 (stereo not drawn)	.	12
Cc1ccc(-n2ncc(N(C)N3CC(C)(C)C3=O)c(Cl)c2=O)cc1	.	-11
COc1ccc(NC(=O)N(C)C[C@H]2OCCCC[C@@H](C)Oc3ccc(NC(=O)Nc4c(C)noc4C)cc3C(=O)N([C@H](C)CO)C[C@@H]2C)cc1	0	-13
O=C(NN=C1CCCCCCC1)c1ccccc1O	.	-14
Cc1ccc2ccc(C(Nc3ccccn3)c3ccc(Cl)c(Cl)c3)c(O)c2n1 (stereo not drawn)	117*	.
CCOC(=O)c1cc(C#N)c(Nc2ccccc2OC)nc1C(F)(F)F	23	34
C[C@H](CO)N1C[C@H](C)[C@H](CN(C)Cc2ccc(Oc3ccccc3)cc2)Oc2ccc(NC(=O)CCCCCC(=O)Nc3ccccc3N)cc2CC1=O	140*	29
Cc1ccc(OCC(=O)Nc2cc(Cl)ccc2C(=O)O)c(C)c1	-10	.
Cc1noc(C)c1S(=O)(=O)N(C)C[C@H]1Oc2ccc(NC(=O)NC3CCCCC3)cc2CC(=O)N([C@@H](C)CO)C[C@H]1C	-1	5
CCOC(=O)c1cnc2c(c(C3CC3)nn2C)c1N1CCOCC1	4	46
CC1(C)C=C(C(=O)N2CCOCC2)C(C)(C)N1	.	-12

High-throughput results deposited in PubChem by Broad Institute.
